The values that follow come from PubChem BioAssay (NCI).

About 83,000 compounds went through this panel and 20% of them were active in at least one assay; those are over-represented in the sample as a whole.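 Method: cells in 96-well plates; compound added at one concentration; 48 h incubation; percent growth measured; values under 10 scored active.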 Activity calls are given as the source filed them.

The experiment deals with OVCAR-8 ovarian. Kind of experiment: NCI-60 one-dose screen, 48 h (100 = growth as untreated, 0 = no growth, -100 = all killed). Particulars: 10 µM unless noted. Here is the method:
Growth inhibition of the OVCAR-8 human tumor cell line is measured as a screen for anti-cancer activity. Cells are grown in 96 well plates and exposed to the test compound for 48 hours. Compounds are tested at a single concentration, which is 10^-5 M for most compounds. The reported endpoint is percent growth (GI% or GIPRCNT), where numbers from 0 - 100% represent growth inhibition, and numbers from -100% - 0 represent cell death. For example, a value of 40 represents 60% growth inhibition. A value of 0 means no net growth occurred over the course of the experiment. A value of -40 indicates 40% of cells at the beginning of the experiment died by the end of the experiment. A value of -100 means all cells are dead at the end of the experiment.
NCI-60 Human Tumor Cell Lines Screen was performed using the standard one-dose NCI protocol, which is described in more detail at https://dtp.cancer.gov/discovery_development/nci-60/default.htm.
Compounds with GIPRCNT values below 10 were considered active. Activity score was based on GIPRCNT using the following formula: […]
Score is 0 for GIPRCNT values of 100 or above, 50 for GIPRCNT values of 0, and 100 for GIPRCNT values of -100.
For `CCOC(=O)c1c(NC(=O)c2ccc(C(F)(F)F)cc2)sc2c3c(ccc12)OCN(C)C3`, the growth is -48% (active).
In the case of `O=C1C(N2CCN(c3ccccc3)CC2)=C(Cl)C(=O)c2ncccc21` it was 73.5% (inactive).
Under `CC(=O)OCCCCN1C=C/C(=C\C(=O)n2ccc3ccccc32)c2ccccc21` stands 102% (inactive).
Take `CC(Nc1c(C#N)cnc2ccc(-c3cncc(-c4n[nH]c(=O)o4)c3)cc12)c1ccccc1` (stereo not given): the growth was 18.1% (inactive).
In the case of `C#CCOc1ccccc1/C=N/Nc1nc(-c2ccc(Cl)cc2)cs1` it was 98.1% (inactive).
In the case of `CCOC(=O)c1c(NC(=O)c2ccc(C(F)(F)F)cc2)sc2c(CN3CCN(C)CC3)c(O)ccc12` it was -56.2% (active); in that of `COc1ccc(OC)c(CCn2cncc2-c2c[nH]c3ccc(Cl)cc23)c1`, 40.5% (inactive).
`N#Cc1nc(-c2ccccc2)oc1N1CCC(C2(C(F)(F)F)N=N2)CC1`: the growth is 97.6% (inactive).
Under `O=C1Nc2ccccc2/C1=C/c1ccc(OCC(=O)c2ccccc2)cc1` stands 94.8% (inactive).
Under `C#CCn1cc(/C=N/Nc2nc(-c3ccc(Br)cc3)cs2)c2ccccc21` stands 101% (inactive); under `O=C(Nc1ccc(N=Cc2c(O)[nH]c3ccccc23)cc1)Nc1ccc(S(=O)(=O)Nc2ncccn2)cc1`, 102% (inactive); under `COc1ccc(-c2nc(C#N)c(N3CCC(S(=O)(=O)N4CCOCC4)CC3)o2)cc1`, 106% (inactive).
In the case of `COc1cccc2c1C=CC1(O2)Oc2cccc(OC)c2C=C1C` (stereo not given) it was 23.5% (inactive); in that of `CCOC(=O)c1ccc(NC2=CC(=O)C(C)=C(C)C2=O)cc1`, 83.7% (inactive).
Take `CCCCCCNC(=O)Oc1ccc(/C(=C(/C)c2ccc(OC)cc2)c2ccc(OCCN3CCCCCC3)cc2)cc1`: the growth is 41.8% (inactive).
In the case of `CCN(CC)CCOc1ccc(C(=C(C)c2ccc(OC)cc2)c2ccc(OCCN(CC)CC)cc2)cc1` it was 10% (active); in that of `COc1ccc2[nH]cc(-c3nc(N)nnc3-c3cn(C)c4ccc(Br)cc34)c2c1`, 42.8% (inactive).
In the case of `COC(=O)c1cccc(NC2=CC(=O)C(C)=C(C)C2=O)c1`, the growth is 87.9% (inactive).
As for `O=C(CCCCCCN1CC(=O)N2[C@@H](c3ccc(Cl)s3)c3[nH]c4ccccc4c3C[C@H]2C1=O)NO`, the growth is 38.5% (inactive).
In the case of `O=C(/C=C/c1cc(Cl)ccc1Cl)Nc1ncc(Cc2ccc(Cl)cc2)s1` it was 1.15% (active).
Under `CC(=O)c1c([Si](C)(C)C)c2cc(C#N)ccn2c1C(=O)c1ccc(Br)cc1` stands 94.8% (inactive).
In the case of `Clc1ccc2[nH]cc(-c3nn4cc(-c5cccnc5)nc4s3)c2c1`, the growth is 103% (inactive).
In the case of `CN(C)c1cccc2c(S(=O)(=O)Nc3cccc(-c4csc(NC(=O)CCCCCN5CCN(CCO)CC5)n4)c3)cccc12` it was 89% (inactive).
In the case of `Cc1ccc2c(n1)C(=O)C(Cl)=C(Nc1ccc(C#N)cc1)C2=O` it was 91.5% (inactive); in that of `N#C/C(=N\Nc1ccc(F)cc1)C(=O)Nc1cc(-c2ccccc2)nn1-c1ccccc1`, 11% (inactive).
In the case of `CCCc1cc2cc(-n3nc(CC)c4c3CC(C)(C)CC4=O)cc(NC3CCC(O)CC3)c2c(=O)[nH]1` (stereo not given) it was 21.9% (inactive); in that of `O=C(/C=C/c1ccc(Cl)c(Cl)c1)Nc1ncc(Cc2ccc(Cl)c(Cl)c2)s1`, 44% (inactive); in that of `O=C1[C@@H]2Cc3c([nH]c4ccccc34)[C@H](c3ccc(Cl)cc3)N2C(=O)CN1C1CCN(Cc2ccccc2)CC1`, 64.4% (inactive).
Take `CNC(=O)c1cc(-n2ccc3cc(NC(=O)Nc4ccc(N5CCN(C)CC5)c(C(F)(F)F)c4)ccc32)ccn1`: the growth was 97.7% (inactive).
With `O=C(Nc1ccc(Cl)c(C(F)(F)F)c1)Nc1ccc2c(ccn2C(=O)c2cccc(F)c2)c1`, the growth is 34.1% (inactive).
As to `C#CCOc1ccccc1C(OC(=O)c1ccccc1)C(=O)NC(C)(C)C(C)(C)C` (stereo not given), the growth is 89.3% (inactive).
For the molecule `Nc1nc(=O)n([C@H]2C[C@H](O)[C@@H](CO)O2)cc1C=O`, the growth was 11.3% (inactive).
Take `CCOC(=O)c1ccccc1NC1=C(Cl)C(=O)c2nc(C)ccc2C1=O`: the growth was 100% (inactive).
In the case of `Cc1c(C(=O)/C=C/c2ccc(Cl)cc2)nnn1-c1ccc2oc(=O)ccc2c1` it was 99.4% (inactive); in that of `Cc1ccc(C)c(NC2=C(Cl)C(=O)c3nc(C)ccc3C2=O)c1`, 9.92% (active).
As for `Cn1cc(-c2nc(N)nnc2-c2c[nH]c3ccc(Br)cc23)c2cc(F)ccc21`, the growth is 96.8% (inactive).
In the case of `COc1cc(/C=N\NC(=O)c2ccc3nc(-c4ccc(Br)cc4)[nH]c3c2)cc(OC)c1OC` it was 45.6% (inactive); in that of `COc1cc2cc(Oc3ccc(NC(=O)Nc4ccc(F)c(C(F)(F)F)c4)cc3)c(C)nc2cc1OCCN(C)C`, 102% (inactive).
With `CC1CCN(CC(=O)Nn2c(COc3ccccc3)nc3ccccc3c2=O)CC1`, the growth was 98.5% (inactive).
In the case of `O=C(CCCCCCNC(=O)C(O)(O)C(F)(F)F)Nc1ncc(-c2ccccc2)s1` it was -2.23% (active).
